# Measurements as given in PubChem BioAssay (NCI).
# Compounds without any hit were thinned out: in the full panel of roughly 83,000, 20% have a hit.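 48-hour exposure, single concentration, 96-well plates; percent growth endpoint where 0 means no net growth. Active: below 10.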 Calls of active or inactive are those of the source.
# System: NCI-H322M lung
# Assay: NCI-60 one-dose screen, 48 h (100 = growth as untreated, 0 = no growth, -100 = all killed)
# Settings: 10 µM unless noted
row,SMILES,growth
1,O=C1Nc2ccc(Br)cc2/C1=N/c1nc(-c2ccccc2)cs1,88% (inactive)
2,CS(=O)(=O)c1ccc(C(=O)N/N=C/c2ccccc2Cl)cc1,99.2% (inactive)
3,Cc1ccc(Nc2cccc3ccccc23)cc1,82.8% (inactive)
4,CCCCc1nc(Cl)c(C2CC(c3ccc(S(N)(=O)=O)cc3)=NN2c2ccc(C#N)cc2)[nH]1 (stereo not drawn),81.3% (inactive)
5,O/N=C1\c2ccccc2-c2ccc(Br)cc21,101% (inactive)
6,CCN(CC)CCCC(C)Nc1c(-c2ccccc2)cnc2cc(Cl)ccc12 (stereo not drawn),97.4% (inactive)
7,OC(COCc1ccccc1)COCc1ccccc1,112% (inactive)
8,O=C(CC(=O)c1cccc(Cl)c1)c1cccc(Cl)c1,47.9% (inactive)
9,O=C1CCCN1C1CCN2CCCc3cccc1c32 (stereo not drawn),114% (inactive)
10,CC(C)(C)[Si](C)(C)OC1[C@@H](CNC(N)=O)O[C@@H](n2cnc3c(NC(=O)Nc4ccccc4)ncnc32)[C@H]1O[Si](C)(C)C(C)(C)C (stereo partly drawn),119% (inactive)
11,NC(CCC(=O)NC(CS)C(=O)NCC(=O)O)C(=O)O (stereo not drawn),126% (inactive)
12,C/C(=N\NC(=O)CSc1nc2ccccc2c(=O)n1CCc1ccc(S(N)(=O)=O)cc1)c1ccc(Br)cc1,97.2% (inactive)
13,CC(C)CCSc1nc(Nc2ccccc2)c(C#N)c(-c2ccc(F)cc2)n1,49.8% (inactive)
14,CCOC(=O)C1OC2(CCCC2)OC1C(=O)OCC (stereo not drawn),94.3% (inactive)
15,CS(=O)(=O)c1ccc(C(=O)N/N=C/c2ccccc2O)cc1,38.4% (inactive)
16,O=C(NCCN1CCCC1)n1cc(-c2ccncc2)c(-c2cc(O)cc(Cl)c2)n1,115% (inactive)
17,C[C@@H]1N=C(c2ccc3ccccc3c2)Nc2nc3ccccn3c2C1=O,73.2% (inactive)
18,CNCCCn1c2c(c3ccc(Cl)cc3c1=O)C(=O)c1cc(OC)cnc1-2,61.8% (inactive)
19,CC(=O)Oc1ccccc1C(=O)Nc1ncc([N+](=O)[O-])s1,10.8% (inactive)
20,O=C1/C(=C/c2ccccc2)SC(=Nc2ccccc2)N1Nc1ccccc1,26.9% (inactive)
21,Oc1c(C(Nc2cccc3ccccc23)c2ccccc2)ccc2cccnc12 (stereo not drawn),37.2% (inactive)
22,COc1ccc(CC2c3cc(OC)c(OC)cc3CC[N+]2(C)CCC(=O)OCCCCCOC(=O)CC[N+]2(C)CCc3cc(OC)c(OC)cc3C2Cc2ccc(OC)c(OC)c2)cc1OC (stereo not drawn),90.9% (inactive)
23,CCn1c(Cc2ccccc2Nc2c(Cl)cccc2Cl)nnc1SCC(=O)Nc1ccccc1C(F)(F)F,79.4% (inactive)
